Screening data from PubChem BioAssay.
hcDAF12 agonist – H. contortus DAF-12 nuclear receptor activators, primary screen, cell-based, luminescence, HEK293, lit1-tk-luc reporter. 1.4% of 370,000 active. HEK293 hcDAF-12 lit1-tk-luc reporter; 0% DMSO, 100% Δ7-dafachronic acid. activation, % at 6.8 µM;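 active means activation above the mean of all tested compounds plus 3 SD, cut at about 5.5% in these data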
ssDAF12 agonist – S. stercoralis DAF-12 nuclear receptor activators, primary screen, cell-based, luminescence, HEK293, GRIP1 co-expression, lit1-tk-luc; Nuclear hormone receptor DAF-12 (Strongyloides stercoralis); activation, % at 6.8 µM; 1% of 370,000 active; HEK293 ssDAF-12/GRIP1 lit1-tk-luc reporter; % of 3 µM dafachronic acid response;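 active means activation above the mean over all tested compounds plus 3 SD, cut at about 0.9% in these data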
DAX1 inh-1 – DAX1 (NR0B1) inhibitors on StAR promoter, primary screen, cell-based, luminescence, SF-1 (NR5A1), full-length DAX-1; inhibition, % at 6.8 µM; 1.1% of 370,000 active; HEK293T StAR-luciferase reporter, SF-1/DAX-1 repression relief; AID 652010, 2013;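 active means inhibition above the mean over all tested compounds plus 3 SD, cut at about 3.6% in these data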;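 further: higher inhibition means more luminescence from relief of DAX-1 repression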
DAX1 inh-2 – DAX1 (NR0B1) inhibitors, primary screen, cell-based, HEK293, Gal4-DAX1, luciferase luminescence. Nuclear receptor subfamily 0 group B member 1 (Homo sapiens), P51843. HEK293 Gal4-DAX1 luciferase reporter. inhibition, % at 6.75 µM. 0.99% of 340,000 active;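 active means inhibition above the mean over all tested compounds plus 3 SD, cut at about 4.2% in these data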;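 further: inhibition shows as a rise in luminescence from relieved DAX1 repression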
Target sequence (P51843 207-470 limits assumed): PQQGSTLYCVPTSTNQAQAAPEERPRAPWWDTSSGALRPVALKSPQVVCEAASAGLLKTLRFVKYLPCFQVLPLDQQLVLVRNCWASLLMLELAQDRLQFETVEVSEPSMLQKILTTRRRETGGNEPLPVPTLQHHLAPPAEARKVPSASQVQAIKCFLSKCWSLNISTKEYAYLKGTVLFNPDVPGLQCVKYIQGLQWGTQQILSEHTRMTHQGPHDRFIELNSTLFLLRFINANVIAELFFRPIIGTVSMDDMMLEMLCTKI
hgDAF-12 ag – H. glycines DAF-12 receptor agonists, primary screen, cell-based, luminescence, HEK293, GAL4 fusion, UAS-luciferase; Nuclear hormone receptor DAF-12 (Heterodera glycines), GAL4 fusion; HEK293 GAL4-hgDAF12 UAS-luciferase reporter, agonist luminescence; normalized to butyrate control; activation, % at 6.8 µM; 1.8% of 370,000 active; AID 687014, 2013;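 active means activation above a cutoff set at the mean of all screened compounds plus 3 SD, cut at about 10% in these data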
Large screens that a line does not name were inactive. A selection: hits, their analogues and other compounds. The true share with any hit is near 4.1%.

Cc1cc(C)c2nc(N)sc2c1	none
CCCC(=O)Nc1ccc(-c2csc(-c3cccnc3)n2)cc1	none
CCOC(=O)CC[C@@]1(C(=O)OCC)C[C@@H](CC(=O)NCc2ccc(OC)c(OC)c2)C(=O)N2CCCC=C21	none (no result: DAX1 inh-2)
CCOC(=O)/C(=C\c1c[nH]c2ccccc12)NC(C)=O	ssDAF12 agonist 1.4
CCOC(=O)CSc1nc2ccccc2c(=O)n1NC(=O)c1ccccc1	ssDAF12 agonist 1.1, DAX1 inh-1 3.9, hgDAF-12 ag 11
COc1ccc(/C=C2\CCC(C3CCCC3)C2=O)cc1 (stereo unspecified)	none
O=C(NCCCNC(=O)c1cccnc1)c1ccc(Cl)cc1	none
CC(Oc1ccc2ccc(=O)oc2c1)C(=O)NCC1CCC(C(=O)O)CC1 (stereo unspecified)	DAX1 inh-2 4.7
CC(=O)c1ccc(NC(=O)[C@@]2(CC(=O)O)CC(/C=C/c3ccccc3)=NO2)cc1	none
Cc1cccc(NC(=O)Nc2c(-c3ccc(C(F)(F)F)cc3)nc3ncccn23)c1	none (no result: DAX1 inh-2)
Cc1noc(C)c1C(C)C1=CCCCC1 (stereo unspecified)	none (no result: DAX1 inh-2)
COc1cc(C(=O)OCC(=O)N2CCCCC2C)ccc1OCc1c(C)noc1C (stereo unspecified)	DAX1 inh-2 4.7
O=C(Nc1ccc(C(=O)N2CCCCC2)cc1)[C@H]1O[C@@H](n2ccc(=O)[nH]c2=O)[C@H](O)[C@@H]1O	DAX1 inh-1 3.7 (no result: DAX1 inh-2)
O=c1c2ccccc2n(Cc2ccno2)n1[C@@H](Cc1ccccc1)Cn1cc(C2CCCC2)nn1	none (no result: DAX1 inh-2)
CC(C1CC1)N(Cc1ccccc1)C(=O)NC(=O)c1ccc(F)cc1 (stereo unspecified)	hgDAF-12 ag 12.2
CC(C)(C)c1cc(NC(=O)c2c(F)cccc2Cl)n(-c2ccccc2)n1	DAX1 inh-2 4.5
COCC1CCN(C(=O)CCc2nnc(CCCCc3ccccc3)o2)CC1	none
COc1cc(/C=N/Nc2ccccn2)cc(OC)c1O	none
Cc1ccc(NC(=O)C2CCCN(c3nnc(-n4cccc4)s3)C2)cc1C (stereo unspecified)	none (no result: DAX1 inh-2)
O=C(NCCc1ccccc1)c1ccc2c(c1)OCCO2	none
CCOC(=O)/C(N=Nc1ccc2c(c1)OCO2)=C(\C)O	DAX1 inh-2 6.3
COC(=O)Cn1c(C(O)c2ccccc2)nc2ccccc21 (stereo unspecified)	ssDAF12 agonist 1.7
CCc1sc(C(=O)Nc2ccc(N3CCOCC3)cc2)cc1C	none
CCCCc1cc(=O)oc2cc(C)cc(OCC(=O)N3C[C@H]4C[C@@H](C3)c3cccc(=O)n3C4)c12	DAX1 inh-2 7.0
CC(=O)Nc1ccc(/C=C2\CCc3ccccc3C2=O)cc1	hcDAF12 agonist 6.1
COc1ccccc1N(CC(=O)N1CCN(Cc2ccccc2)CC1)S(=O)(=O)c1ccccc1	none
Cc1cc(C(=O)O[C@@H]2CCC[C@]3(C(=O)N(Cc4ccccc4)c4ccccc43)[C@H]2NC(=O)CCc2ccccc2)no1	none (no result: DAX1 inh-2)
CC1CCCCC12NC(=O)N(CC(=O)NCc1cccs1)C2=O (stereo unspecified)	none
O=C(CCc1nnc(CCCc2ccccc2)o1)NCCCC1CCCC1	hgDAF-12 ag 11.1
COCC(=O)Nc1nc2ccccc2s1	hcDAF12 agonist 6.0
CC(C)NC(=S)N/N=C/c1cc(Br)ccc1O	none
Cc1ccc2nc(NC(=O)COC(=O)c3ccco3)sc2c1	hcDAF12 agonist 5.8
CC(C)NC(=O)C1C(c2ccc(C(F)(F)F)cc2)=Nc2ccccc2N1C(=O)c1cccc2ccccc12 (stereo unspecified)	ssDAF12 agonist 1.1 (no result: DAX1 inh-2)
O=C(CSc1nnc(-c2ccccc2)n1-c1ccc(Cl)cc1)Nc1ccccc1-c1ccccc1	none (no result: DAX1 inh-2)
COc1ccc(CNC(=O)[C@H](Cc2ccccc2)NC(=O)C2CCN(C(=O)[C@H](C)N)CC2)cc1	DAX1 inh-2 5.0
Cc1cc(OC(C)C(=O)NCC2CCC(C(=O)O)CC2)c2c(C)c(Cc3ccccc3)c(=O)oc2c1 (stereo unspecified)	DAX1 inh-2 6.6
CCN1CCN(c2ccc(S(=O)(=O)N3CCOCC3)cc2NC(=O)c2ccc(C)cc2C)CC1	DAX1 inh-1 3.9
Cc1ccc2cc(CCNC(=O)c3cccs3)c(=O)[nH]c2c1	none
CCOc1ccc(S(=O)(=O)Nc2cccc(C(=O)NCC(c3ccccc3)N(C)C)c2)cc1 (stereo unspecified)	DAX1 inh-1 3.6
CC(=O)Nc1ccc(C(=O)/C=C/c2ccco2)cc1	none
COc1cccc(-c2cc(C(=O)NCC3CCCO3)on2)c1 (stereo unspecified)	hgDAF-12 ag 11
CCCN1C2CCCC1CC(NC(=O)c1ccccc1OCC)C2 (stereo unspecified)	ssDAF12 agonist 0.9
O=C(NCCc1c[nH]c2ccccc12)OCc1cn(Cc2cccc(F)c2F)nn1	none (no result: DAX1 inh-2)
CC(C)[C@H](NC(=O)N1c2ccccc2NC(=O)[C@@H]1C(C)C)C(=O)N[C@@H](C(=O)O)c1ccccc1	DAX1 inh-2 4.5
O=S(=O)(c1ccc2nnn(OCc3ccccc3)c2c1)N1CCOCC1	none
O=C(OCc1cccc(F)c1)c1ccc2c(=O)n3c(nc2c1)CCC3	DAX1 inh-2 4.5
O=C(COC(=O)c1ccco1)c1ccc2ccccc2c1	none
Cc1csc(N/N=C/c2ccccn2)n1	hcDAF12 agonist 6.2, ssDAF12 agonist 1.3
Cc1cc(C(=O)Nc2sccc2C#N)c2ccccc2n1	hcDAF12 agonist 5.9
O=C(CN1CCOCC1)Nc1ccc(NC(=O)c2ccccc2F)cc1	none
COc1ccccc1NC(=O)Cn1nnc(-c2ccccc2NC(=O)c2cc3ccccc3oc2=O)n1	hcDAF12 agonist 14
CN1CCCCCC1C(=O)N1CCC(N2CCC(C(=O)N3CCOCC3)CC2)CC1 (stereo unspecified)	none
CCOC(=O)[C@@]12CCCC3=C1N(CCC3)C(=O)[C@H]2CC(=O)NCCCOC	none (no result: DAX1 inh-2)
COc1ccc(Cn2cc(CN3[C@H](C)COc4cc(Br)ccc4S3(=O)=O)nn2)cc1	none (no result: DAX1 inh-2)
COc1ccc(C(=O)COC(=O)Cc2c[nH]c3ccccc23)c(OC)c1	none
O=C(CC(C(=O)O)c1ccc(Cl)cc1Cl)c1ccc(Cl)cc1 (stereo unspecified)	hcDAF12 agonist 5.9
Cc1cc(C)nc(Nc2n[nH]c(-c3ccccc3C)n2)n1	DAX1 inh-2 4.6
COc1ccc(OC)c(/C=N/NC(=O)c2cnccn2)c1	DAX1 inh-2 4.4
C/C(=C\C(=O)N1CCc2ccccc21)C(=O)O	DAX1 inh-2 4.3
O=C1CCc2cc(S(=O)(=O)N3CCN(c4ccccc4Cl)CC3)ccc2N1	none (no result: DAX1 inh-2)
